{"source": "PubChem BioAssay", "key": {"[1]": {"assay": "viability loss in pontine glioma line – cell-based, SU-DIPG-XXV, MIPE5.0, CellTiter-Glo, qHTS, dose response (AID 1347065);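 further: cells exposed to compound for 48 hours before ATP readout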", "details": "CellTiter-Glo ATP luminescence"}, "[2]": {"assay": "SU-DIPG-VI glioma cell viability, MIPE4.0 library, CellTiter-Glo luminescence, qHTS (AID 1347066; cut-off not given, nearly all actives have AC50 up to about 30 µM;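 further: cells exposed to compound for 48 hours before readout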)", "details": "CellTiter-Glo ATP luminescence"}, "[3]": {"assay": "JHH-DIPG-1 glioma cell viability, MIPE5.0 library, CellTiter-Glo luminescence, qHTS (AID 1347067);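 further: cells exposed to compound for 48 hours before readout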", "details": "JHH-DIPG-1 glioma viability, CellTiter-Glo ATP luminescence"}, "[4]": {"assay": "SU-DIPG-XXV glioma cell viability, MIPE5.0 library, qHTS (AID 1347068; cut-off not given, nearly all actives have IC50 up to about 30 µM;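 on IC50: cells exposed to compound for 48 hours before viability readout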)"}, "[5]": {"assay": "sensitizers of A549 cells to miR-34 induction, primary screen, imaging, A549 dox-inducible miR-34, nuclei and caspase counts (AID 1347080;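 active means compounds whose cell count with miR-34 switched on is under 0.7 times the count with it off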)", "details": "A549 miR-34 inducible, Hoechst nuclei count, 48 h"}, "[6]": {"assay": "survival rescue of mitochondrial mutant cells in low glucose, primary screen, MELAS cybrids, Rieske KO mouse fibroblasts, CellTiter-Glo (AID 1508586;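 active means mean z-score across replicates of 1.96 or higher in either the MELAS or the Rieske mutant cell line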;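 further: z relative to plate mean and SD of compound and empty wells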)"}, "[7]": {"biological_target": "NAD(+) hydrolase SARM1 (Homo sapiens) (UniProt Q6SZW1)", "sequence (Q6SZW1 whole entry, looked up)": "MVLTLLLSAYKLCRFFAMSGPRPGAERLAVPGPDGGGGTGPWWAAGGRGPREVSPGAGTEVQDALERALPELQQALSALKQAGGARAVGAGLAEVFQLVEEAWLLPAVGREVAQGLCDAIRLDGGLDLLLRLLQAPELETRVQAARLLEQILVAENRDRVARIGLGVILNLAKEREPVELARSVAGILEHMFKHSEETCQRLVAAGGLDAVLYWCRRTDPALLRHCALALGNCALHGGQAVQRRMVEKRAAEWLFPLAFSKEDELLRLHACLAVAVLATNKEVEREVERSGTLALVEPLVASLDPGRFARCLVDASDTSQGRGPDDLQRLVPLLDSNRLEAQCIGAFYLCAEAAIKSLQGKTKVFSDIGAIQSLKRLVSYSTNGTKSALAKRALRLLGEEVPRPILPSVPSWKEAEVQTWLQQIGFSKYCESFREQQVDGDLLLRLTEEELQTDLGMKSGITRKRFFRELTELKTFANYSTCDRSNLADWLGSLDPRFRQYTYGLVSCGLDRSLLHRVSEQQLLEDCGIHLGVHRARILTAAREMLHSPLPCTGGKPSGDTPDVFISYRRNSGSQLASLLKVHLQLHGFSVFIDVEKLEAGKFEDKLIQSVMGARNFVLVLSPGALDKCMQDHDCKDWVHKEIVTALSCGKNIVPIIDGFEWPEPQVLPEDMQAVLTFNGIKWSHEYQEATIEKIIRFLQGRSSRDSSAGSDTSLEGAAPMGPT", "assay": "SARM1 TIR NADase inhibitors, cell lysate, NAD-Glo luminescence (AID 1508614;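 active means compound whose remaining NAD level is above about 45 nM, limit read from the data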)", "details": "SAM-TIR HEK293T lysate NADase, at 1 µM, stronger effect = higher value"}, "[8]": {"biological_target": "Mitogen-activated protein kinase 7 (Homo sapiens) (UniProt Q13164)", "sequence (Q13164 whole entry, looked up, the tested form may be a part)": "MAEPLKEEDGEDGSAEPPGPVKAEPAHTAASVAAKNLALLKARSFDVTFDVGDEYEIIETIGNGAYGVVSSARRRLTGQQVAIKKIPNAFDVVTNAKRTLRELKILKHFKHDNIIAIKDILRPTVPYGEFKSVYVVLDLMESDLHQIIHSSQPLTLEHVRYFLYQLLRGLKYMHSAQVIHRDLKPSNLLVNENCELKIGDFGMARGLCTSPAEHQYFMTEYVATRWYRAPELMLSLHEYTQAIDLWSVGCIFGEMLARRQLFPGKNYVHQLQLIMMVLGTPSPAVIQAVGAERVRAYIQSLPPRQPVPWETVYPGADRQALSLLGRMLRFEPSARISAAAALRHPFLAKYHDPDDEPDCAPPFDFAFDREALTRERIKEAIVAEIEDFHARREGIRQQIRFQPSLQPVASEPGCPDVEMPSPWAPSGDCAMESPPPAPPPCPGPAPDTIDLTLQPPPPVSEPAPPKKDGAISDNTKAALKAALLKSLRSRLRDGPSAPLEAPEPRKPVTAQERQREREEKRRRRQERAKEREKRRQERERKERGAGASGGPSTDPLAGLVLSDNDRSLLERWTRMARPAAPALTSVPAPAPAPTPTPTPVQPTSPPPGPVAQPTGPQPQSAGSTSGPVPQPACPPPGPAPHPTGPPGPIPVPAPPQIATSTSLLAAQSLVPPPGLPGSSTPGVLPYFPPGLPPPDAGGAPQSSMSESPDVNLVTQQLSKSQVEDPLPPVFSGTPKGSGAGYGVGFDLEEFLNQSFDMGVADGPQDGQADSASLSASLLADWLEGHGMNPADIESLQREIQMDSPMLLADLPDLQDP", "assay": "ERK5 transactivation activators in reporter cells, primary screen, cell-based, HTS (AID 1508626;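 active means luciferase signal above three times the same-plate solvent-only control wells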;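 further: luciferase driven by Gal4-ERK5 fusion binding five Gal4 sites before minimal TATA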)", "details": "HeLa Gal4-ERK5 transactivation, 18 h, at 5 µM, stronger effect = higher value"}, "[9]": {"assay": "phospholipid biosynthesis inhibitors in animal cells, primary screen, cell-based, LOPAC library, screen 4 (AID 1347384; call rule not given here)", "details": "phospholipid biosynthesis inhibition screen, at 10 µM"}, "[10]": {"assay": "viability rescue of complex I mutant cybrids, primary screen, cell-based, galactose medium, ATP luminescence (AID 1645843;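 active means z-score of at least 1.8 in each of two replicates, scored against plate mean and spread of sample wells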;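 further: positive z means more ATP and so rescue of galactose-driven cybrid death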)", "details": "complex I mutant cybrid cells, 72 h, stronger effect = higher value"}, "[11]": {"assay": "modifiers of HSF1 nuclear foci, imaging, Selleck Cancer Library (AID 1347162; in the data active means plate-normalised HSF1 focus index below about 0.46)", "details": "human cells, at 10 µM; SSMD: measured here: HSF1 foci SSMD mean; cell count: measured here: cell number; plate-normalised HSF1 focus index: stronger effect = lower value"}, "[12]": {"details": "stronger effect = lower value, cell number ratio, induced over uninduced"}, "[13]": {"details": "measured here: relative caspase fold change +Dox/-Dox"}, "[14]": {"details": "measured here: total cells with miR-34 induction, stronger effect = lower value"}, "[15]": {"details": "measured here: total cells without miR-34 induction"}, "[16]": {"details": "MELAS cybrid survival, CellTiter-Glo 48 h, stronger effect = higher value"}, "[17]": {"details": "Rieske KO mouse fibroblast survival, CellTiter-Glo 72 h"}}, "note": "“And” between values parts separate entries of the source, which are not always exact repeats. Identical values can stand only once. Inconclusive results are not listed. The source made the active and inactive calls. Unless noted, cut-off not given; nearly all actives show AC50 up to about 26 µM.", "data": [{"smiles": "Cn1c(=O)c2c(ncn2CC(O)CO)n(C)c1=O", "note": "(stereo not drawn)", "values": [{"measurement": "outcome", "setting": "[1]", "value": "inactive"}, {"measurement": "outcome", "setting": "[2]", "value": "inactive"}, {"measurement": "outcome", "setting": "[3]", "value": "inactive"}, {"measurement": "outcome", "setting": "[4]", "value": "inactive"}, {"measurement": "fold change", "setting": "[5]; [12]", "value": "0.891 (inactive) and 0.954 (inactive) and 0.903 (inactive)"}, {"measurement": "fold change", "setting": "[5]; [13]", "value": "1.59 and 0.805 and 1.72"}, {"measurement": "cell count", "setting": "[5]; [14]", "value": "9080 and 7480 and 11300"}, {"measurement": "cell count", "setting": "[5]; [15]", "value": "10200 and 7830 and 12600"}, {"measurement": "z-score", "setting": "[6]; [16]", "value": "-0.421 (inactive) and 0.782 (inactive)"}, {"measurement": "z-score", "setting": "[6]; [17]", "value": "0.428 and -0.0518"}, {"measurement": "remaining NAD", "setting": "[7]", "value": "10 nM (inactive)"}, {"measurement": "luciferase signal", "setting": "[8]", "value": "20 AU (inactive)"}]}, {"smiles": "CNC[C@H](O)c1cccc(O)c1", "values": [{"measurement": "outcome", "setting": "[1]", "value": "inactive"}, {"measurement": "outcome", "setting": "[2]", "value": "inactive"}, {"measurement": "outcome", "setting": "[3]", "value": "inactive"}, {"measurement": "outcome", "setting": "[4]", "value": "inactive"}, {"measurement": "fold change", "setting": "[5]; [12]", "value": "0.733 (inactive) and 0.885 (inactive) and 0.869 (inactive)"}, {"measurement": "fold change", "setting": "[5]; [13]", "value": "1.33 and 1.38 and 1.19"}, {"measurement": "cell count", "setting": "[5]; [14]", "value": "6820 and 9660 and 11500"}, {"measurement": "cell count", "setting": "[5]; [15]", "value": "9300 and 10900 and 13200"}, {"measurement": "outcome", "setting": "[9]", "value": "inactive"}, {"measurement": "z-score", "setting": "[6]; [16]", "value": "-0.327 (inactive)"}, {"measurement": "z-score", "setting": "[6]; [17]", "value": 0.52}, {"measurement": "remaining NAD", "setting": "[7]", "value": "10 nM (inactive)"}, {"measurement": "luciferase signal", "setting": "[8]", "value": "40 AU (inactive)"}, {"measurement": "z-score", "setting": "[10]", "value": "0.64 (inactive)"}]}, {"smiles": "CC(=O)[C@]1(O)Cc2c(O)c3c(c(O)c2[C@@H](O[C@H]2C[C@H](N)[C@H](O)[C@H](C)O2)C1)C(=O)c1ccccc1C3=O", "values": [{"measurement": "AC50", "setting": "[1]", "value": "5.25 µM (active)"}, {"measurement": "AC50", "setting": "[2]", "value": "13.2 µM (active)"}, {"measurement": "AC50", "setting": "[3]", "value": "4.68 µM (active)"}, {"measurement": "IC50", "setting": "[4]", "value": "23.5 µM (active)"}, {"measurement": "fold change", "setting": "[5]; [12]", "value": "1.18 (inactive) and 1.09 (inactive)"}, {"measurement": "fold change", "setting": "[5]; [13]", "value": "0.974 and 1.09"}, {"measurement": "cell count", "setting": "[5]; [14]", "value": "743 and 2700"}, {"measurement": "cell count", "setting": "[5]; [15]", "value": "630 and 2460"}, {"measurement": "SSMD", "setting": "[11]", "value": -18.6}, {"measurement": "cell count", "setting": "[11]", "value": 5180}, {"measurement": "plate-normalised HSF1 focus index", "setting": "[11]", "value": "0.0445 (active)"}, {"measurement": "outcome", "setting": "[9]", "value": "inactive"}, {"measurement": "z-score", "setting": "[6]; [16]", "value": "2.62 (active)"}, {"measurement": "z-score", "setting": "[6]; [17]", "value": -0.996}, {"measurement": "z-score", "setting": "[10]", "value": "-1.04 (inactive) and -2.14 (inactive)"}]}, {"smiles": "CC(=O)O[C@H]1C[C@@H]2CC[C@@H]3[C@H](CC[C@@]4(C)[C@H]3C[C@H]([N+]3(C)CCCCC3)[C@@H]4OC(C)=O)[C@@]2(C)C[C@@H]1N1CCCCC1", "values": [{"measurement": "outcome", "setting": "[1]", "value": "inactive"}, {"measurement": "outcome", "setting": "[2]", "value": "inactive"}, {"measurement": "outcome", "setting": "[3]", "value": "inactive"}, {"measurement": "outcome", "setting": "[4]", "value": "inactive"}, {"measurement": "fold change", "setting": "[5]; [12]", "value": "0.831 (inactive)"}, {"measurement": "fold change", "setting": "[5]; [13]", "value": 1.81}, {"measurement": "cell count", "setting": "[5]; [14]", "value": 8710}, {"measurement": "cell count", "setting": "[5]; [15]", "value": 10500}, {"measurement": "z-score", "setting": "[6]; [16]", "value": "0.144 (inactive) and 0.341 (inactive)"}, {"measurement": "z-score", "setting": "[6]; [17]", "value": "-0.264 and -0.536"}, {"measurement": "remaining NAD", "setting": "[7]", "value": "10 nM (inactive)"}, {"measurement": "luciferase signal", "setting": "[8]", "value": "52 AU (inactive)"}, {"measurement": "z-score", "setting": "[10]", "value": "0.335 (inactive)"}]}, {"smiles": "CCCN[C@H]1CCc2nc(N)sc2C1", "values": [{"measurement": "outcome", "setting": "[1]", "value": "inactive"}, {"measurement": "outcome", "setting": "[2]", "value": "inactive"}, {"measurement": "outcome", "setting": "[3]", "value": "inactive"}, {"measurement": "outcome", "setting": "[4]", "value": "inactive"}, {"measurement": "fold change", "setting": "[5]; [12]", "value": "0.926 (inactive) and 0.917 (inactive)"}, {"measurement": "fold change", "setting": "[5]; [13]", "value": "0.996 and 1.3"}, {"measurement": "cell count", "setting": "[5]; [14]", "value": "7940 and 9730"}, {"measurement": "cell count", "setting": "[5]; [15]", "value": "8570 and 10600"}, {"measurement": "outcome", "setting": "[9]", "value": "inactive"}, {"measurement": "z-score", "setting": "[6]; [16]", "value": "0.752 (inactive) and 0.407 (inactive)"}, {"measurement": "z-score", "setting": "[6]; [17]", "value": "0.13 and -0.361"}, {"measurement": "z-score", "setting": "[10]", "value": "0.97 (inactive)"}]}, {"smiles": "CCCc1cc(C(N)=S)ccn1", "values": [{"measurement": "outcome", "setting": "[1]", "value": "inactive"}, {"measurement": "outcome", "setting": "[2]", "value": "inactive"}, {"measurement": "outcome", "setting": "[3]", "value": "inactive"}, {"measurement": "outcome", "setting": "[4]", "value": "inactive"}, {"measurement": "fold change", "setting": "[5]; [12]", "value": "0.877 (inactive) and 0.879 (inactive)"}, {"measurement": "fold change", "setting": "[5]; [13]", "value": "0.726 and 1.06"}, {"measurement": "cell count", "setting": "[5]; [14]", "value": "7890 and 9370"}, {"measurement": "cell count", "setting": "[5]; [15]", "value": "8990 and 10700"}, {"measurement": "z-score", "setting": "[6]; [16]", "value": "-0.334 (inactive) and 1.02 (inactive) and 0.566 (inactive)"}, {"measurement": "z-score", "setting": "[6]; [17]", "value": "-0.0512 and 0.419 and 0.177"}, {"measurement": "remaining NAD", "setting": "[7]", "value": "10 nM (inactive)"}, {"measurement": "luciferase signal", "setting": "[8]", "value": "96 AU (inactive)"}, {"measurement": "z-score", "setting": "[10]", "value": "0.335 (inactive)"}]}, {"smiles": "Cn1cnc2c1c(=O)[nH]c(=O)n2C", "values": [{"measurement": "outcome", "setting": "[1]", "value": "inactive"}, {"measurement": "AC50", "setting": "[2]", "value": "20.9 µM (active)"}, {"measurement": "outcome", "setting": "[3]", "value": "inactive"}, {"measurement": "outcome", "setting": "[4]", "value": "inactive"}, {"measurement": "fold change", "setting": "[5]; [12]", "value": "0.912 (inactive) and 0.854 (inactive) and 0.906 (inactive)"}, {"measurement": "fold change", "setting": "[5]; [13]", "value": "0.922 and 1.4 and 3.48"}, {"measurement": "cell count", "setting": "[5]; [14]", "value": "9550 and 8390 and 11600"}, {"measurement": "cell count", "setting": "[5]; [15]", "value": "10500 and 9820 and 12900"}, {"measurement": "outcome", "setting": "[9]", "value": "inactive"}, {"measurement": "z-score", "setting": "[6]; [16]", "value": "-0.269 (inactive)"}, {"measurement": "z-score", "setting": "[6]; [17]", "value": -0.702}, {"measurement": "remaining NAD", "setting": "[7]", "value": "10 nM (inactive)"}, {"measurement": "luciferase signal", "setting": "[8]", "value": "60 AU (inactive)"}, {"measurement": "z-score", "setting": "[10]", "value": "0.475 (inactive)"}]}, {"smiles": "NC[C@H](O)c1ccc(O)c(O)c1", "values": [{"measurement": "outcome", "setting": "[1]", "value": "inactive"}, {"measurement": "outcome", "setting": "[2]", "value": "inactive"}, {"measurement": "outcome", "setting": "[3]", "value": "inactive"}, {"measurement": "outcome", "setting": "[4]", "value": "inactive"}, {"measurement": "outcome", "setting": "[9]", "value": "inactive"}, {"measurement": "z-score", "setting": "[6]; [16]", "value": "-0.303 (inactive) and 0.0574 (inactive) and -0.946 (inactive)"}, {"measurement": "z-score", "setting": "[6]; [17]", "value": "-0.266 and 0.00809 and -1.27"}, {"measurement": "remaining NAD", "setting": "[7]", "value": "10 nM (inactive)"}, {"measurement": "luciferase signal", "setting": "[8]", "value": "60 AU (inactive)"}, {"measurement": "z-score", "setting": "[10]", "value": "-1.45 (inactive) and -1.61 (inactive) and -1.02 (inactive)"}]}]}
